Test results as given in PubChem BioAssay.
Results filed as inconclusive are left out. Active and inactive are the calls of the source.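 How the source made its calls, unless noted: active means viability loss from added drug above about 55%, and viability with drug at most 40%, in both replicates (limit read from the data, passing the limit was not always enough); inconclusive means both conditions met in only one replicate; inactive means neither replicate meets both conditions.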

Experiments:
[1] = Her2 expression decrease, cell viability multiplex – SKBR3 breast tumor cells, AlphaScreen, ATP viability, primary screen (AID 461;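 active means Her2 level under about 52% in both replicate screens, with viability over 70% of control, limit read from the data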;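 on Her2 level: lower value means less Her2 protein in the cells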;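 on viability: percent of carrier control wells set as 100% viability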); conditions: SKBR3 Her2 protein level, 18-24 h, measured here: SKBR3 viability, ATP luminescence, at 10 µM
[2] = molecular target: Receptor tyrosine-protein kinase erbB-2 (Homo sapiens) (UniProt P04626); test: as above; conditions: 18-24 h, at 10 µM, stronger effect = lower value
Sequence of Receptor tyrosine-protein kinase erbB-2 (Homo sapiens) (P04626 whole entry, looked up): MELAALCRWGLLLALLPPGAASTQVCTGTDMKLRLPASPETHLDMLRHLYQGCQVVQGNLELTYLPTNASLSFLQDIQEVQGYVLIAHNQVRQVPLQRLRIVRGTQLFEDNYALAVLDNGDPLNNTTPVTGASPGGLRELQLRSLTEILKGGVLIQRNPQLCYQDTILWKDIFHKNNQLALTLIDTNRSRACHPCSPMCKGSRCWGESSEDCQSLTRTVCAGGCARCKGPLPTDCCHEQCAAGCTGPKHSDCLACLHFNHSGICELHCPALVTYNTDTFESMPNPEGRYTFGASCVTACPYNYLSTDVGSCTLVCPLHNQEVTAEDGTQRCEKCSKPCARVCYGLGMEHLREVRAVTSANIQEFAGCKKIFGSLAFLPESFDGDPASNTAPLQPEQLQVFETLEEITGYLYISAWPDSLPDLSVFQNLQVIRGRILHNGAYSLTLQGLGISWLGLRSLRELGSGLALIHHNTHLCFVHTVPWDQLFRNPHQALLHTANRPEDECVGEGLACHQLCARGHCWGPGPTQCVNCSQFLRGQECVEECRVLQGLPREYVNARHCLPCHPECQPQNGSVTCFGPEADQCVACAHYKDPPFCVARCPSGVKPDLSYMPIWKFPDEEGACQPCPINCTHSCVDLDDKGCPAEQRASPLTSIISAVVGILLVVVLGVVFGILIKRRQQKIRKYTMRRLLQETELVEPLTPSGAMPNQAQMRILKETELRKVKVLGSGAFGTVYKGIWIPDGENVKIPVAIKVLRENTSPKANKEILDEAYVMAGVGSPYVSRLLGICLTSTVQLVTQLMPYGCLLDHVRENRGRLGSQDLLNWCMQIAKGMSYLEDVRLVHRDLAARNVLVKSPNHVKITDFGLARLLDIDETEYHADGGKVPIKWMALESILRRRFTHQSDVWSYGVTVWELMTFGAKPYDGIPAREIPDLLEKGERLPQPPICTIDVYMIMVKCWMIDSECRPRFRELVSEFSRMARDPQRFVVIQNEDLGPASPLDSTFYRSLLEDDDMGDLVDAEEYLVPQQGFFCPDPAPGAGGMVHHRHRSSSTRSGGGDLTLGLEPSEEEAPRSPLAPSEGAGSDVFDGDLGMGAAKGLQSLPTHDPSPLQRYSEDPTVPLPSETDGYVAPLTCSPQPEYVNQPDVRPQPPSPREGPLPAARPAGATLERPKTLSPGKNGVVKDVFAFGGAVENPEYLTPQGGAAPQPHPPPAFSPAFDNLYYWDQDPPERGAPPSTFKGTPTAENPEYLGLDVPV

[3] = reduced viability of SK-BR-3 breast cancer cells – cell-based, 24 h, human, pilot screen (AID 572;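 active means viability at or below 10% of carrier control in both of two separate runs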;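 further: compound exposure lasted between 18 and 24 h rather than exactly 24 h; 100% = carrier-treated control wells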); conditions: SK-BR-3 viability, CellTiter-Glo luminescence, at 10 µM, stronger effect = lower value
[4] = HUVEC growth inhibition – cell-based, human, primary screen (AID 575;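 active means viability at or below 30% in both replicate assays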;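 further: 100% = median of untreated cell wells with 0.1% DMSO on each plate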); conditions: HUVEC proliferation, CellTiter-Glo luminescence, 72 h; at 10 µM; stronger effect = lower value
[5] = H69AR cell proliferation blockers – human, duplicate replicates, primary screen (AID 580;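 active means viability at or under a set limit in both replicates, limit being median viability minus 3 SD, cut at about 48% in these data, passing the limit was not always enough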;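 further: 100% = mean luminescence of untreated wells and 0% = no signal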); conditions: H69AR lung tumor cells viability, ATP luminescence, 72 h; at 10 µM; stronger effect = lower value
[6] = MRP1 drug-resistance reversers in H69AR cells – cell-based, doxorubicin co-treatment, pilot screen (AID 601); conditions: CellTiter-Glo, 72 h, at 10 µM; for differential viability (reversal): stronger effect = higher value
[7] = yeast transport mutant growth inhibition pilot in 384-well plates, post-Golgi transport modulator project (AID 636; in the data active means inhibition above about 31%); conditions: absorbance 615 nm, about 18 h, stronger effect = higher value
[8] = growth suppression of yeast trafficking mutant, preliminary HTS, modulators of trafficking downstream of Golgi apparatus project, 1536-format plate, OD 615 nm (AID 637; in the data active means inhibition above about 30%); conditions: yeast transport mutant growth, absorbance 615 nm, 18 h; stronger effect = higher value
[9] = S. cerevisiae growth inhibition in permissive medium (OD615), pilot counter-assay for S. cerevisiae lifespan shortening project, permissive growth control (AID 705;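 active means growth inhibition above 25% in both replicates, a cutoff set 3 SD above the mean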); conditions: OD615, 24 h, at 10 µM, stronger effect = higher value
[10] = S. cerevisiae growth inhibition in restrictive medium, OD615, pilot screen, restrictive growth control, yeast lifespan reduction project (AID 706;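 active means growth inhibition above a set limit, 3 SD over mean compound inhibition, in both replicates, cut at about 43% in these data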;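 further: modified DeaD lifespan yeast strain shifted to restrictive glucose medium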); conditions: OD615, 48 h, at 10 µM, stronger effect = higher value
[11] = doxorubicin toxicity protection in MRP-1 cells – H69AR cells, CellTiter-Glo, duplicate, MRP-1 activator project, pilot screen (AID 807;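 active means viability increase at or above a cutoff of the median across tested compounds plus 3 SD, cut at about 8.5% in these data, passing the limit was not always enough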;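 further: compound pretreatment 18-22 h then 72 h combined with doxorubicin; 0% = doxorubicin alone and 100% = vehicle without doxorubicin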); conditions: H69AR viability with doxorubicin, CellTiter-Glo luminescence; at 10 µM; stronger effect = higher value
[12] = viability of HCT116 without oncogenic beta-catenin – human colon tumor cells, pilot screen (AID 823;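 active means cell viability at or below a set limit in both duplicate runs, the limit being the all-compound median minus 4 SD, cut at about 23% in these data, passing the limit was not always enough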;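 further: 0% = wells killed by 20 µM Hyamine and 100% = untreated DMSO cell wells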); conditions: HCT116 beta-catenin knockout viability, CellTiter-Glo, 60 h; at 10 µM; stronger effect = lower value
[13] = viability of PTEN-null HCT116 cells – cell-based, HCT116 clonal line, CellTiter-Glo, pilot screen (AID 824;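 active means viability at or below 27.92% in each of two runs, the all-compound median minus 4 SD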;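 further: 0% = 20 µM Hyamine control and 100% = vehicle cell control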); conditions: HCT116 PTEN-deleted viability, 60 h, at 10 µM, stronger effect = lower value
[14] = RAM pathway blockade in budding yeast – dse1pr::URA3 reporter, 5-FOA selection, pilot screen (AID 869;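 active means inhibition over a set limit, the all-compound mean plus 3 SD, in both replicate runs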;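 further: 0% = DMSO wells with no growth and 100% = 10 µM 1-NA-PP1 with full growth; RAM network block rescues cells from 5-FOA so hits raise OD615 growth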); conditions: S. cerevisiae dse1pr::URA3 5-FOA growth, OD615, 2 d; at 10 µM; stronger effect = higher value; strain carries analog-sensitive mutant Cbk1 kinase
[15] = RAM signaling pathway blockade in yeast – S. cerevisiae, Pdr1DBD-CYC8 efflux-inhibited sensitized strain, primary screen (AID 1298;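 active means RAM network inhibition above 8.4% in each of two replicates, 3 SD over the compound average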;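 further: 0% = DMSO untreated cells without growth and 100% = 10 µM 1-NA-PP1 full growth; higher means more yeast growth rescued from 5-FOA killing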); conditions: S. cerevisiae cbk1-as DSE1-URA3 strain, 5-FOA growth OD615, 2 d; at 50 µM; stronger effect = higher value
[16] = H69AR cells + 2 uM doxorubicin, measured here: viability with 2 uM doxorubicin, stronger effect = lower value
[17] = H69AR cells, compound alone cytotoxicity

| Structure (SMILES) | viability [1] | Her2 level [2] | viability [3] | viability [4] | viability [5] | differential viability (reversal) ([6]; H69AR cells + 2 uM doxorubicin) | viability [6, 16] | viability [6, 17] | inhibition [7] | inhibition [8] | growth inhibition [9] | growth inhibition [10] | viability increase [11] | viability [12] | viability [13] | inhibition [14] | RAM network inhibition [15] |
| --- | --- | --- | --- | --- | --- | --- | --- | --- | --- | --- | --- | --- | --- | --- | --- | --- | --- |
| Cc1[nH]c2ccccc2c(=O)c1CN1CCCCC1 | 99% | 103% (inactive) | 99% (inactive) | 101% (inactive) | 90.5% (inactive) | -0.56% (inactive) | 91.1% | 90.5% | -4.29% (inactive) | -3.67% (inactive) | -17.1% (inactive) | -15.9% (inactive) | -0.38% (inactive) | 97.3% (inactive) | 105% (inactive) | 0.515% (inactive) | -0.21% (inactive) |
| CCCCCn1c(CCNC(=O)CCC)nc2ccccc21 | 96.5% | 102% (inactive) | 96.5% (inactive) | 79.6% (inactive) | 87.4% (inactive) | 5.08% (inactive) | 82.4% | 87.4% | -4.67% (inactive) | 1.17% (inactive) | -0.135% (inactive) | -11.5% (inactive) | -1.41% (inactive) | 94% (inactive) | 87.2% (inactive) | 1.89% (inactive) | 2.6% (inactive) |
| CCCCNC(=O)Cn1c(=O)n(C)c2ccccc21 | 105% | 96.5% (inactive) | 105% (inactive) | 84.4% (inactive) | 88.5% (inactive) | -2.7% (inactive) | 91.2% | 88.5% | -5.07% (inactive) | -2% (inactive) | -9.7% (inactive) | -4.06% (inactive) | -0.03% (inactive) | 106% (inactive) | 101% (inactive) | 1.49% (inactive) | -1.79% (inactive) |
| CN1CCN(CCCNC(=O)Cn2ncc3c4ccccc4n(C)c3c2=O)CC1 | 84% | 129% (inactive) | 84% (inactive) | 82.7% (inactive) | 86% (inactive) | -8.1% (inactive) | 94.1% | 86% | 1.15% (inactive) | 10.8% (inactive) | -16.9% (inactive) | -28.7% (inactive) | -1.44% (inactive) | 92.9% (inactive) | 100% (inactive) | 3.37% (inactive) | 4.04% (inactive) |
| CCOC(=O)c1ccc(NCc2nc3ccccc3[nH]2)cc1 | 88.5% | 97% (inactive) | 88.5% (inactive) | 86% (inactive) | 105% (inactive) | 15.1% (inactive) | 89.7% | 105% | 0.93% (inactive) | -2.62% (inactive) | -1.66% (inactive) | -8.54% (inactive) | -5.9% (inactive) | 86.8% (inactive) | 76.8% (inactive) | 1.83% (inactive) | 2.11% (inactive) |
| O=C(Nc1cccc2ccccc12)c1ccc(Br)o1 | 120% | 88.5% (inactive) | 120% (inactive) | 87.1% (inactive) | 84% (inactive) | -1.12% (inactive) | 85.1% | 84% | -3.25% (inactive) | -0.17% (inactive) | -10% (inactive) | 1.96% (inactive) | -1.67% (inactive) | 94.3% (inactive) | 90.8% (inactive) | 0.995% (inactive) | 3.58% (inactive) |
| Cc1ccc2oc(=O)c3cnn(CC(=O)NCCC(C)C)c3c2c1 | 84.5% | 102% (inactive) | 84.5% (inactive) | 95.2% (inactive) | 88.1% (inactive) | 15.4% (inactive) | 72.6% | 88.1% | -0.26% (inactive) | -1.67% (inactive) | 2.22% (inactive) | -6.28% (inactive) | -1.72% (inactive) | 105% (inactive) | 100% (inactive) | 1.22% (inactive) | 6.67% (inactive) |
| CCCOc1ccc2ccccc2c1/C=N/n1cnnc1 | 93% | 91% (inactive) | 93% (inactive) | 66.7% (inactive) | 72.3% (inactive) | 3.08% (inactive) | 69.2% | 72.3% | -3.08% (inactive) | 2.67% (inactive) | -0.81% (inactive) | 6.62% (inactive) | -5.76% (inactive) | 92.4% (inactive) | 80.9% (inactive) | -0.575% (inactive) | -1.74% (inactive) |
| COc1ccc(C)cc1NC(=O)C1CCN(S(=O)(=O)c2cccc3cccnc23)CC1 | 80.5% | 94.5% (inactive) | 80.5% (inactive) | 102% (inactive) | 90.9% (inactive) | 4.79% (inactive) | 86.1% | 90.9% | -5.33% (inactive) | -1.48% (inactive) | -0.795% (inactive) | -2.36% (inactive) | -2.44% (inactive) | 95.3% (inactive) | 86% (inactive) | 1.77% (inactive) | 4.45% (inactive) |
| COc1cccc2cc(C(=O)N3CCN(c4ccc(C)cc4C)CC3)c(=O)oc12 | 116% | 110% (inactive) | 116% (inactive) | 93.7% (inactive) | 96.5% (inactive) | 7.98% (inactive) | 88.5% | 96.5% | -3.6% (inactive) | -6.67% (inactive) | -7.67% (inactive) | 5.05% (inactive) | -2.99% (inactive) | 85.3% (inactive) | 74.3% (inactive) | -0.005% (inactive) | 1.18% (inactive) |
| COc1cccc(C2=NOC(C(=O)Nc3cc(C)nn3-c3ccccc3)C2)c1OC (stereo not given) | 93% | 91% (inactive) | 93% (inactive) | 68.7% (inactive) | 28.6% (active) | -43.9% (inactive) | 72.5% | 28.6% | 2.31% (inactive) | -1.83% (inactive) | 1.31% (inactive) | 12% (inactive) | -5.04% (inactive) | 68.3% (inactive) | 60.2% (inactive) | 2.12% (inactive) | -0.06% (inactive) |
| CCOC(=O)c1ccccc1NC(=O)CSc1nccn1C | 89% | 94% (inactive) | 89% (inactive) | 94% (inactive) | 108% (inactive) | 15.5% (inactive) | 92.7% | 108% | 0.91% (inactive) | -3.44% (inactive) | -4.88% (inactive) | 3.13% (inactive) | -1.73% (inactive) | 102% (inactive) | 98.2% (inactive) | 1.55% (inactive) | 1.28% (inactive) |
| COc1cccc(C2=NOC(C(=O)N3CCN(c4ccccc4)CC3)C2)c1OC (stereo not given) | 104% | 97.5% (inactive) | 104% (inactive) | 95.9% (inactive) | 86.5% (inactive) | -12% (inactive) | 98.5% | 86.5% | -6.13% (inactive) | 0% (inactive) | -7.02% (inactive) | -5.35% (inactive) | 2.2% (inactive) | 93.6% (inactive) | 96.5% (inactive) | -0.58% (inactive) | 1% (inactive) |
| CCn1cc(C(=O)NCC2CCCO2)c(=O)c2cc(S(=O)(=O)N(C)C3CCCCC3)ccc21 (stereo not given) | 83.5% | 93.5% (inactive) | 83.5% (inactive) | 69.5% (inactive) | 68.5% (inactive) | -11.5% (inactive) | 80% | 68.5% | -1.41% (inactive) | 1.5% (inactive) | -2.38% (inactive) | -2.37% (inactive) | -5.22% (inactive) | 88.9% (inactive) | 87% (inactive) | 4.23% (inactive) | -0.83% (inactive) |
| CCCOc1ccc(N2CC(C(=O)Nc3ccc4c(c3)OCO4)CC2=O)cc1 (stereo not given) | 107% | 94% (inactive) | 107% (inactive) | 79.3% (inactive) | 86.4% (inactive) | -9.04% (inactive) | 95.4% | 86.4% | -4.13% (inactive) | -1.67% (inactive) | -11.2% (inactive) | 12.3% (inactive) | -2.44% (inactive) | 107% (inactive) | 102% (inactive) | 2.89% (inactive) | 2.77% (inactive) |
| COC(=O)CSc1nc2nc(C)cc(C)n2n1 | 99% | 96.5% (inactive) | 99% (inactive) | 88.8% (inactive) | 99.7% (inactive) | 5.46% (inactive) | 94.3% | 99.7% | -3.73% (inactive) | 3.17% (inactive) | -2.5% (inactive) | 1.47% (inactive) | -0.51% (inactive) | 97.7% (inactive) | 91.2% (inactive) | 2.01% (inactive) | 2.93% (inactive) |
| Cc1ccc(OCC(O)CN2C(=O)NC(C)(C)C2=O)cc1C (stereo not given) | 105% | 94.5% (inactive) | 105% (inactive) | 88% (inactive) | 102% (inactive) | 15.8% (inactive) | 86.4% | 102% | -5.73% (inactive) | 5.08% (inactive) | -11.3% (inactive) | -19.3% (inactive) | -0.62% (inactive) | 105% (inactive) | 94% (inactive) | 0.65% (inactive) | 4.18% (inactive) |
| CCOC(=O)c1sc2nc(NC(=O)C3CCCCC3)sc2c1C | 95.5% | 92.5% (inactive) | 95.5% (inactive) | 58.7% (inactive) | 76.9% (inactive) | 1.21% (inactive) | 75.7% | 76.9% | -0.4% (inactive) | -7.21% (inactive) | -4.09% (inactive) | -7.62% (inactive) | -0.22% (inactive) | 89.1% (inactive) | 95.2% (inactive) | 3.21% (inactive) | 4.73% (inactive) |
| Cc1cc(NC(=O)COc2cccc(C)c2C)no1 | 96% | 102% (inactive) | 96% (inactive) | 94.2% (inactive) | 108% (inactive) | 15.6% (inactive) | 92.5% | 108% | -0.53% (inactive) | -4.26% (inactive) | -0.27% (inactive) | 6.53% (inactive) | 3.52% (inactive) | 102% (inactive) | 105% (inactive) | 2.08% (inactive) | 2.68% (inactive) |
| CNC(=O)CN(c1ccc(C(C)C)cc1)S(C)(=O)=O | 94% | 108% (inactive) | 94% (inactive) | 95.6% (inactive) | 86.3% (inactive) | 0.39% (inactive) | 85.9% | 86.3% | -3.25% (inactive) | -4% (inactive) | -10.4% (inactive) | -21.6% (inactive) | 0.08% (inactive) | 95% (inactive) | 96.1% (inactive) | 1.04% (inactive) | 2.63% (inactive) |
